Results: PubChem BioAssay AID1159580 (chemical genetic matrix, 2015)
Where “and” joins values, the source holds several entries; their conditions need not be identical. Identical values can stand only once. The campaign covered roughly 5,500 compounds. About 2,000 (36%) were called active. Roughly 18% stayed inconclusive and do not appear here. Cut-off read from the data, not from the text of the source: active = normalized growth mostly below about 0.91 (no sharp cut-off); inconclusive = no clear call, values can overlap the other calls; inactive = mostly above about 0.92. This is one part of the list.

Test: chemical genetic growth profiling, strain panel (AID 1159580);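 note: tested at 20 µM; growth read once vehicle control cultures reached saturation at 30 °C; 1 = growth at the plate median or of vehicle wells; lower values mean less growth of the strain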
Conditions: S. cerevisiae deletion strains, growth OD

Measured: normalized growth

NCCCC[C@H](N[C@@H](CCc1ccccc1)C(=O)O)C(=O)N1CCC[C@H]1C(=O)O
inactive: locus YAL021C, strain ccr4, hits give low values 1.01 | locus YAL026C, strain drs2, hits give low values 1.02 | locus YAL030W, strain snc1, hits give low values 0.978 | locus YBL061C, strain skt5, hits give low values 1.01 | locus YBR009C, strain hhf1, hits give low values 0.98 | locus YBR021W, strain FUR4, hits give low values 1.01 | locus YBR023C, strain chs3, hits give low values 0.998 | locus YBR171W, strain sec66, hits give low values 1.02 | locus YBR229C, strain ROT2, hits give low values 0.962 | locus YBR231C, strain swc5, hits give low values 1.01 | locus YBR279W, strain paf1, hits give low values 0.998 | locus YCL011C, strain gbp2, hits give low values 0.997 | locus YCL016C, strain dcc1, hits give low values 0.99 | locus YCL029C, strain bik1, hits give low values 0.992 | locus YCL069W, strain vba3, hits give low values 1.03 | locus YCR088W, strain abp1, hits give low values 1.03 | locus YDL005C, strain med2, hits give low values 1.03 | locus YDL035C, strain GPR1, hits give low values 0.995 | locus YDL040C, strain nat1, hits give low values 0.998 | locus YDL074C, strain BRE1, hits give low values 0.932 | locus YDL101C, strain DUN1, hits give low values 0.982 | locus YDL134C, strain PPH21, hits give low values 1 | locus YDL185W, strain tfp1, hits give low values 0.989 | locus YDL192W, strain arf1, hits give low values 0.992 | locus YDR001C, strain nth1, hits give low values 1.01 | locus YDR069C, strain doa4, hits give low values 0.935 | locus YDR101C, strain arx1, hits give low values 0.995 | locus YDR137W, strain rgp1, hits give low values 0.994 | locus YDR150W, strain NUM1, hits give low values 0.99 | locus YDR159W, strain sac3, hits give low values 0.923 | locus YDR162C, strain NBP2, hits give low values 0.994 | locus YDR195W, strain ref2 0.987 | locus YDR297W, strain sur2, hits give low values 0.979 | locus YDR318W, strain mcm21, hits give low values 1 | locus YDR334W, strain swr1, hits give low values 1.01 | locus YDR335W, strain msn5, hits give low values 0.972 | locus YDR388W, hits give low values 0.993 | locus YDR392W, strain spt3, hits give low values 1.01 | locus YDR502C, strain sam2, hits give low values 0.999 | locus YEL003W, strain gim4, hits give low values 1.02 | locus YEL037C, strain rad23, hits give low values 1.01 | locus YEL061C, strain CIN8 (second series), hits give low values 1.02 | locus YEL061C, strain CIN8, hits give low values 0.978 | locus YER015W, strain faa2, hits give low values 1 | locus YER016W, strain bim1, hits give low values 0.997 | locus YER110C, hits give low values 0.989 | locus YER111C, strain swi4, hits give low values 1.02 | locus YER155C, strain BEM2 (second series), hits give low values 0.994 | locus YER155C, strain BEM2, hits give low values 0.996 | locus YER167W, strain BCK2, hits give low values 0.989 | locus YFR010W, strain ubp6, hits give low values 1.01 | locus YGL078C, strain dbp3, hits give low values 1 | locus YGL086W, strain mad1, hits give low values 0.982 | locus YGL167C, strain pmr1, hits give low values 1.01 | locus YGL173C, strain kem1, hits give low values 1.04 | locus YGL227W, strain vid30, hits give low values 1.01 | locus YGL240W, strain doc1, hits give low values 0.92 | locus YGL248W, strain PDE1, hits give low values 0.966 | locus YGL253W, strain hxk2, hits give low values 0.971 | locus YGR135W, strain pre9, hits give low values 1.01 | locus YGR252W, strain gcn5, hits give low values 1.02 | locus YHR013C, strain ard1, hits give low values 1.01 | locus YHR027C, strain rpn1, hits give low values 0.985 | locus YHR030C, strain SLT2, hits give low values 0.996 and 1.03 | locus YHR079C, strain IRE1 (second series), hits give low values 0.999 | locus YHR079C, strain IRE1, hits give low values 1.05 | locus YHR094C, strain hxt1, hits give low values 0.995 | locus YHR129C, strain ARP1, hits give low values 0.997 | locus YHR142W, strain chs7, hits give low values 1.03 | locus YHR200W, strain rpn10, hits give low values 1 | locus YIL066C, strain RNR3, hits give low values 0.973 | locus YIL073C, strain SPO22, hits give low values 1.06 | locus YIL125W, strain kgd1, hits give low values 0.993 | locus YIR030C, strain dcg1, hits give low values 0.993 | locus YJL092W, strain hpr5, hits give low values 1.02 | locus YJL095W, strain BCK1 (second series), hits give low values 0.972 | locus YJL095W, strain BCK1, hits give low values 0.968 and 1.01 | locus YJL115W, strain asf1, hits give low values 1.01 | locus YJL129C, strain trk1, hits give low values 1.04 | locus YJL134W, strain LCB3, hits give low values 0.994 | locus YJL154C, strain vps35, hits give low values 1.03 | locus YJL164C, strain tpk1, hits give low values 1.02 | locus YJL166W, strain qcr8, hits give low values 0.989 | locus YJL168C, strain set2, hits give low values 0.995 | locus YJL187C, strain SWE1 (second series), hits give low values 0.971 | locus YJR043C, strain POL32, hits give low values 0.986 | locus YJR066W, strain TOR1, hits give low values 0.969 | locus YJR075W, strain HOC1, hits give low values 0.979
